Data on 40 compounds can be found in PubChem BioAssay (Tox21).

Records with an inconclusive call do not appear. Values without a mark were called inactive. Calls come from the whole dose curve; as a rule, active = well fitted curve in the direction sought with a large enough effect in the signal ratio in the repeat runs (not every such curve was filed as active); inconclusive = weak or mixed curves, or a change in a side signal; inactive = no such curve, though single readings can be large or run the other way; the % refers to the signal ratio.
% is set by controls: 0 for no effect and ±100 for the full control effect.

This test in a line: qHTS assay to identify small molecule agonists of the NFkB signaling pathway (AID 1159509). The note with it: NFkB-bla ME-180 cells, beta-lactamase FRET ratio, 5 h; series mostly up to 61 µM; activation: at the top concentration. The text has this:
National Center for Advancing Translational Sciences [NCATS]
NIH Chemical Genomics Center [NCGC]
U.S. Environmental Protection Agency [EPA]
National Institutes of Environmental Health Sciences [NIEHS]
National Toxicology Program [NTP]
U.S. Food and Drug Administration [FDA]
Transcription factors and their stimulated target gene expression play pivotal roles across many cellular processes including responses to environmental stimuli. Proper regulation of associated pathways is critical to maintain cell health and function. Constitutive activation of transcription factor pathways has been implicated in tumors as it may block cellular functions such as apoptosis and lead to invasion and metastasis. One important transcription factor that stimulates gene expression in response to cytokines, UV radiation, and other stimuli is nuclear factor-kappa B (NFkB). To measure activation of the NFkB pathway, the CellSensor NFkB-bla ME-180 cell line (Life Technologies, Carlsbad, CA) that stably expresses beta-lactamase reporter gene under the regulation of a NF-kB response element was used. This assay allows measurement of the NFkB pathway activity induced by compounds in a ME-180 cell line. This system quantitates NF-kB activity using a FRET-based assay system where beta-lactamase expression disrupts FRET, allowing for fluorescent measurement of activity. This cell line has been used to screen the Tox21 10K compound library and to identify compounds that induce the NFkB pathway activity.
Tox21 Assay Protocol Summary:
NFkB-bla ME-180 cells were dispensed at 2,000 cells/6 uL of assay medium per well into black wall/clear-bottom 1536-well plates using a Multidrop Combi (ThermoFisher Scientific, Waltham, MA) dispenser. After the assay plates were incubated at 37 C and 5% CO2 for an overnight, 23 nL of compounds dissolved in DMSO, positive controls or DMSO only was transferred to the assay plate by a Pintool station (Kalypsys, San Diego, CA). The assay plates were incubated at 37 C and 5% CO2 for 5 hr. One uL of LiveBLAzer B/G FRET substrate (Life Technologies) was added using a Flying Reagent Dispenser (Aurora Discovery, San Diego, CA) and the plates were incubated at room temperature for 1.5 hr. Fluorescence intensity (405 nm excitation, 460 nm and 530 nm emissions) was measured using an Envision plate reader (PerkinElmer, Shelton, CT).
(In general: In qHTS, concentration-response curves come from the screen itself.)
With `C[C@H]1C[C@H]2[C@@H]3CCC4=CC(=O)C=C[C@]4(C)[C@@]3(F)[C@@H](O)C[C@]2(C)[C@@]1(O)C(=O)COP(=O)(O)O`, the “activation” value was -0.272%.

As to `C[C@]12CCC(=O)C=C1[C@@H]1C[C@@H]1[C@H]1[C@@H]3[C@@H]4C[C@@H]4[C@@]4(CCC(=O)O4)[C@@]3(C)CC[C@@H]12`, the “activation” value was -0.706%.

In the case of `Nc1ccc(-c2ccc(F)cc2)cc1`, the “activation” value was -0.601%.

For `CC(C)(C)c1cc(C=O)cc(C(C)(C)C)c1O`, the “activation” value was 0.0141%.

As for `Nc1ccc(C(=O)Oc2ccccc2)c(O)c1`, the “activation” value is -0.392%.

Turning to `O=C1c2ccccc2C(=O)C1c1ccc2cc(S(=O)(=O)O)cc(S(=O)(=O)O)c2n1`, the “activation” value was -0.374% [at 78.8 µM].

Turning to `CCCCCCC/C=C/C=O`, the “activation” value was -0.956%.

As for `CC(=O)OCC(=O)[C@@]1(O)CC[C@H]2[C@@H]3CCC4=CC(=O)C=C[C@]4(C)[C@@]3(F)[C@@H](O)C[C@@]21C`, the “activation” value is -0.234%.

Regarding `CC(C)NC(=O)c1ccccc1N`, the “activation” value is -0.484%.

Consider `CCCCCCCCS`, for which the “activation” value is -0.0192% [at 78.8 µM].

With `CC(C)=CCC[C@H](C)CCO`, the “activation” value is 0.271%.

As to `C=Cc1ccc(C=C)cc1`, the “activation” value is -0.138% [at 78.8 µM].

With `CC1(COc2ccc(CC3SC(=O)NC3=O)cc2)CCCCC1` (stereo not given), the “activation” value is -0.0584%.

Consider `O=C1c2ccccc2C(=O)C1c1ccc2ccccc2n1`, for which the “activation” value was -0.0985%.

Take `CCCc1nc(C)c2c(=O)[nH]c(-c3cc(S(=O)(=O)N4CCN(CC)CC4)ccc3OCC)nn12`: the “activation” value is -0.43%.

On to `CC(C)=CCC/C(C)=C/C=N/O`, for which the “activation” value is -0.899%.

For the compound `Cc1ccc(NC=O)c(C)c1`, the “activation” value was -0.442%.

Consider `CCc1ccc2c(c1)C(=O)c1ccccc1C2=O`, for which the “activation” value was -1.21%.

As for `Cc1ccc2ccccc2c1[N+](=O)[O-]`, the “activation” value is 0.97%.

As for `CCC(=O)O[C@]1(C(=O)COC)[C@@H](C)C[C@H]2[C@@H]3CCC4=CC(=O)C=C[C@]4(C)C3(F)[C@@H](O)C[C@@]21C` (stereo not given in full), the “activation” value is -0.717%.

With `Cc1cc(C)c(C)c(O)c1`, the “activation” value was -0.843%.

Turning to `CC(C)(C(=O)O)c1ccc(C(O)CCCN2CCC(C(O)(c3ccccc3)c3ccccc3)CC2)cc1` (stereo not given), the “activation” value was 0.837%.

As for `COC(=O)/C=C/C(C)=C\C=C\C(C)=C\C=C\C=C(C)\C=C\C=C(C)\C=C\C(=O)O`, the “activation” value was -1.54%.

For the compound `COc1ccc(/C=C/c2cc(OC)cc(=O)o2)cc1`, the “activation” value was 0.0394%.

`C[C@@H](O)[C@H]1C(=O)N2C(C(=O)O)=C(S[C@@H]3CN[C@H](CNS(N)(=O)=O)C3)[C@H](C)[C@H]12`: the “activation” value was -0.985%.

Turning to `FC(F)(Cl)C(F)(Cl)Cl`, the “activation” value was 2.21%.

For the compound `O=P(c1ccccc1)(c1ccccc1)c1ccccc1`, the “activation” value was -0.631%.

For `Cc1nc2sccn2c(=O)c1CCN1CCC(=C(c2ccc(F)cc2)c2ccc(F)cc2)CC1`, the “activation” value is -0.192%.

As to `CCOC(=O)CC(O)(CC(=O)OCC)C(=O)OCC`, the “activation” value was -0.384%.

Consider `Nc1cccc2c(=O)[nH][nH]c(=O)c12`, for which the “activation” value was -0.269% [at 78.8 µM].

Take `O=C(Cl)c1ccc(F)c(Cl)c1`: the “activation” value is -0.0858%.

Regarding `C=CC(C)(O)CC/C=C(/C)CCC=C(C)C` (stereo not given), the “activation” value was -0.0767%.

Consider `CCC1=C(C)CN(C(=O)NCCc2ccc(S(=O)(=O)NC(=O)NC3CCC(C)CC3)cc2)C1=O` (stereo not given), for which the “activation” value is 0.261%.

For `O=S(=O)(O)c1cc(Cl)c(Cl)cc1Cl`, the “activation” value was 0.123%.

Take `COc1ccnc2c1CCCCC2S(=O)c1nc2ccccc2[nH]1` (stereo not given): the “activation” value is -0.912%.

On to `CC(CCl)OC(C)CCl` (stereo not given), for which the “activation” value is -0.524%.

`c1ccc(-c2ccc(-c3ccccc3)cc2)cc1`: the “activation” value was -0.48% [at 28.5 µM].

As to `CCCCCC1CCC(=O)O1` (stereo not given), the “activation” value was 0.0517%.

In the case of `O=C1c2ccccc2C(=O)c2c1ccc(O)c2O`, the “activation” value is -0.168%.

`CC(=O)Nc1ccn(C2COC(COC(=O)c3ccccc3)O2)c(=O)n1` (stereo not given): the “activation” value is 0.0287%.
